According to PubChem BioAssay AID504692 (The Scripps Research Institute Molecular Screening Center, 2011):
The whole screen tested about 340,000 compounds, of which about 2,000 (0.59%) were called active. What follows is part of a selection rich in actives, with near analogues and random picks from the rest. Values without a mark were called inactive. Rule as the data show it: active = activation mostly above about 9.5% (no sharp cut-off); inactive = mostly below about 7.6%.

Target: 5-hydroxytryptamine receptor 5A (Homo sapiens) (UniProt P47898)
Sequence (P47898 whole entry, looked up): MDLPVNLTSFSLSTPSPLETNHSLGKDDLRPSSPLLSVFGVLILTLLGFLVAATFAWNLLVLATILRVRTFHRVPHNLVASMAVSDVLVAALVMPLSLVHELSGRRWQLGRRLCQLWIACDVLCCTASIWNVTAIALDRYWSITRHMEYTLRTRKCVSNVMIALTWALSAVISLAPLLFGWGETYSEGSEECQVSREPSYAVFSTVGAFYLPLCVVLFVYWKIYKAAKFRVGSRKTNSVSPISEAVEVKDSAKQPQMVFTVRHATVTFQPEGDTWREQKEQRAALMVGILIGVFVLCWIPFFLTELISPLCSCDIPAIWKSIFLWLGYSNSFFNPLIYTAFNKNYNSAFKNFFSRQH
Assay: HTR5A agonists in luminescence cell assay, primary screen, counter-screen for OPRM1-OPRD1 heterodimer agonist project, full-deck HTS (AID 504692);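 also: 0% = cells with vehicle only and 100% = reference agonist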
Details: cell-based, at 9.3 µM, hits give high values

SMILES	activation
O=C(CCC(=O)c1cccs1)Nc1nc2ccccc2s1	6.03%
Cc1ccc(S(=O)(=O)/N=C(/Nc2ccc3[nH]c(=O)[nH]c3c2)c2ccccc2)cc1	3.44%
CC1Cc2ccccc2N1S(=O)(=O)c1cccc(C(=O)NCC(c2ccco2)N2CCCC2)c1 (configuration not stated)	2.58%
Cc1ccc2nc(-c3ccc(SCC(=O)Nc4cc(C)on4)nc3)[nH]c2c1	-0.96%
Cc1ccc(S(=O)(=O)N(CC(=O)NCCSC2CCCCC2)c2ccccc2F)cc1	2.64%
CC1=C(C)CC2C(=O)N(c3cccc4ccccc34)C(=O)C2C1 (configuration not stated)	1.96%
CC(C)(C)OC(=O)CNC(=O)c1[nH]cnc1C(=O)N[C@@H](Cc1ccccc1)C(=O)OCc1ccccc1	9.43%
O=C(N/N=C\c1ccc(Br)cc1)c1ccc(Cn2cccn2)o1	0.84%
COc1ccc2c(c1)C(=O)CC(c1ccccc1)O2 (configuration not stated)	-1.73%
CC(C)CNS(=O)(=O)c1ccc(CCC(=O)NCc2ccc(Cl)cc2)cc1	0.62%
COc1ccc2c(c1)SC(C)CC2=O (configuration not stated)	10.6% (active)
Clc1ccc(CN2CCCCCC2)cc1Cl	1.18%
COc1cc2c(-c3ccc4c(c3)OCO4)c(-c3ccsc3)oc(=O)c2cc1OC	15.3% (active)
CCCCOc1ccc(NC(=O)CSCC(=O)OCC)cc1	-1.74%
CCSc1nnc(-c2cc3c(s2)-c2ccccc2CC3)o1	-1.94%
COC(=O)c1c(-c2ccsc2)oc2ccc(-c3cc(OC)c(OC)c(OC)c3)cc12	6.62%
Cc1ccc(S(=O)(=O)NCCC(=O)NCc2ccc(Cl)cc2)cc1C	-0.86%
O=C(Nc1cccc(F)c1)[C@@H]1CCCN1	0.12%
O=C1CCCc2nn(-c3ccccc3)nc21	-0.59%
O=C(/C=C/c1cccc([N+](=O)[O-])c1)NCCSCc1ccco1	-1.08%
COc1ccc(CCNS(=O)(=O)c2cccc([N+](=O)[O-])c2)cc1	9%
CCOC(=O)C1CSC(CC(=O)Nc2ccc(OCC)cc2)C(=O)N1 (configuration not stated)	-5.17%

SMILES	activation
COc1ccc(CCNC(=O)CC2SC(=Nc3cc(C)cc(C)c3)NC2=O)cc1OC (configuration not stated)	1.71%
CCSc1nc2sc3c(c2c(=O)[nH]1)CC(C)(C)OC3	2.29%
O=C1CC(Cc2ccc(Cl)cc2)C(=O)N1c1cc(Cl)ccn1 (configuration not stated)	5.44%
CCc1ccc(NC(=O)CN2C(=O)COc3ccc(S(=O)(=O)N4CCCC4)cc32)cc1	0.59%
CN(CC(=O)Nc1ccc(S(=O)(=O)N2CCCC2)cc1)Cc1ccc(Cl)c(Cl)c1	-1.38%
CCCCCCCCCCOC(=O)Cn1c(COc2ccc(C)cc2)[n+](C)c2ccccc21	9.74% (active)
O=C(c1noc2c1CCCC2)N1CCc2ccccc2C1	5.42%
CCC(C)C(N=C1NS(=O)(=O)c2ccccc21)C(=O)N1CCC(C)CC1 (configuration not stated)	-4.84%
CCOC(=O)C(C)n1cnc2c(nnn2-c2ccc(F)cc2)c1=O (configuration not stated)	0.23%
O=C(NCC(c1cccs1)N1CCOCC1)c1cc(-c2ccccn2)nc2ccccc12 (configuration not stated)	1.25%
CCCCCN(C(=O)NC(=O)Nc1ccccc1OC)S(C)(=O)=O	-1.57%
O=S(=O)(Nc1ccccc1)c1ccc(NS(=O)(=O)c2cccs2)cc1	9.34% (active)
Cc1ccccc1OCC(=O)Nc1nnc(S(=O)(=O)N2CCCC2)s1	4.03%
COc1ccc(C(=O)NC2=NCCS2)c(OC)c1	4.66%
CCc1ccc(CNC(=O)C2CCN(c3nnc(C)c4c(C)n(-c5ccc(C)cc5)nc34)CC2)cc1	11.9% (active)
COc1ccc(C2C(C(C)=O)=C(O)C(=O)N2CCc2c[nH]c3ccccc23)cc1 (configuration not stated)	1.98%
CCC(C)OC(=O)C(C)Oc1ccc(-c2ccccc2)cc1 (configuration not stated)	3.02%
O=C(NCc1ccccc1)C(=O)NCC1OCCN1S(=O)(=O)c1ccc(Br)cc1 (configuration not stated)	5.82%
O=S(=O)(NC1CCCC1)c1ccc(-n2cnnn2)cc1	4.29%
Cc1nc(S(=O)(=O)c2ccc(Br)cc2)nc2c1CCC2	3.89%
CC(CNS(=O)(=O)c1ccc(Br)cc1)CN(C)C (configuration not stated)	0.38%
Cc1ccc(C)c(N2CCN(S(=O)(=O)c3c(C)[nH]c(C)c3C(=O)N3CCCC3)CC2)c1	0.83%

SMILES	activation
COc1cccc2sc(N(CCCN(C)C)C(=O)CCS(=O)(=O)c3ccccc3)nc12	8.64%
Cc1cc(C)c2nc(N(CCN(C)C)C(=O)/C=C/c3cccs3)sc2c1	11.5% (active)
C[C@H]1[C@H]2c3nc4ccccc4n3C[C@H]1ON2C1CCCCC1	1.56%
O=C(Nc1ccc2oc(-c3ccccc3F)nc2c1)c1ccco1	0.88%
O=C(Nc1ccccc1Cc1ccccc1)c1ccc2c(c1)SC1=NS(=O)(=O)CCN12	6.02%
Cc1ccc(C(=O)Nc2ccc3c(c2)OCCO3)cc1S(=O)(=O)N1CCOCC1	0.67%
OC(CN=c1sc2ccccc2n1CC(O)COc1ccccc1)COc1ccccc1 (configuration not stated)	7.91%
CCc1ccc(OCC(=O)OC(C)C(=O)NC2CC2)cc1 (configuration not stated)	1.16%
Cc1nc2ccccc2c(C(=O)O)c1-c1ccccn1	-0.26%
CCOC(=O)C1=C(O)/C(=C/c2ccc(OCC(=O)Nc3ccc(C)cc3)cc2)N=C1C	23.3% (active)
Cc1c(Cl)c([N+](=O)[O-])nn1Cc1ccc(C(=O)N/N=C\c2cc(Cl)ccc2O)o1	13% (active)
CN(c1ccccc1)S(=O)(=O)c1cc(C(=O)N2CCN(c3ncccn3)CC2)ccc1Cl	15.4% (active)
Cc1noc(C)c1S(=O)(=O)Nc1cc(C(F)(F)F)ccc1N1CCOCC1	-0.69%
Cc1noc(C)c1S(=O)(=O)N(CC(=O)NCc1ccc(Cl)cc1)c1ccc2c(c1)OCO2	1.78%
CC(=O)NCCC(=O)Nc1cc(S(=O)(=O)N2CCOCC2)ccc1N1CCOCC1	-0.71%
CC1CCN(S(=O)(=O)c2ccc3c(ccn3CC(=O)O)c2)CC1	9.91% (active)
Cc1cccc(NC(=O)CN2CCCN(S(=O)(=O)c3ccc(Br)s3)CC2)c1	0.97%
CCc1cc2c(NC(Cc3ccccc3)C(=O)O)ncnc2s1 (configuration not stated)	-3.53%
COc1ccc(C(=O)O/N=C(\N)Cc2ccc(Cl)cc2Cl)cc1OC	27.1% (active)
CCC(=O)Nc1ccc(C(=O)Nc2cc(C)on2)cc1	6.16%
CN(C)/C=C/C(=O)c1cnc2sccn2c1=O	0.28%
CCCN(CC1CC1)C(=S)NC(=O)c1ccccc1Br	-3.6%

SMILES	activation
COc1ccc(S(=O)(=O)N2CCN(CC(=O)N3c4ccccc4CC3C)CC2)cc1OC (configuration not stated)	22.4% (active)
CCCN(CCc1ccccc1)C1CCc2c(O)cccc2C1 (configuration not stated)	24.5% (active)
O=C(CCc1c[nH]c2ccccc12)NCCOc1ccccc1	0.78%
CC(C)CCN1CCN(Cc2ccc(C(F)(F)F)cc2)CC1CCO (configuration not stated)	-0.94%
COc1ccccc1CNS(=O)(=O)CC12CCC(CC1=O)C2(C)C (configuration not stated)	-5.29%
COc1c(O)cc2oc(-c3ccc(O)c(O)c3)cc(=O)c2c1O	-1.01%
CCCOc1cccc(C(=O)Nc2ccccc2C(=O)N2CCN(C)CC2)c1	-7.36%
COc1ccc(NC(=O)CN2C(=O)CSC2=O)cc1	-1%
CC(NC(=S)NNS(=O)(=O)c1ccc(C(C)(C)C)cc1)c1ccccc1 (configuration not stated)	-3.78%
Cc1nn(CC(=O)NCc2ccccn2)c(C)c1[N+](=O)[O-]	-1.81%
COCCCNC(=O)CN1CCN(Cc2ccccc2Cl)C1=O	2.41%
O=C(c1ccc(Oc2ccc(Cl)cc2)c([N+](=O)[O-])c1)N1CCCC1	11% (active)
COc1ccc(-c2ccc3c(c2)[C@@H]2C[C@H](N(C)S(=O)(=O)c4ccccc4)[C@H]([C@H](C)O)C(=O)N2CC3)cc1	2.65%
COc1ccc(Cl)cc1NC(=O)CN(C)C(=O)c1cc(-c2cccs2)nn1-c1ccccc1	-7.03%
Cc1cc(S(=O)(=O)NC2CCCCC2)ccc1OCC(=O)NCc1cccnc1	7.03%
CC(=O)N1CCN(c2ccccc2NC(=S)NC(=O)c2cc3ccccc3o2)CC1	16.4% (active)
Cc1ccc(NS(=O)(=O)c2cccs2)cc1S(=O)(=O)N1CCCCCC1	0.15%
Cc1nn(CC(=O)Nc2ccc3c(c2)OCO3)c(C)c1[N+](=O)[O-]	6.4%
Cc1c(C(=O)OCC(=O)N(CCC#N)c2ccccc2)oc2c1ccc1ccccc12	53% (active)
NC(=O)c1ccc(N2CCOCC2)nc1	5.3%
CC1CCN(S(=O)(=O)c2ccc3c(c2)n(C)c(=O)n3C)CC1	4.68%
